According to PubChem BioAssay:
Records with an inconclusive call do not appear. The source made the active and inactive calls. Unless noted, the limit is not given here; nearly all actives have AC50 up to about 30 µM.

Legend:
[1] = growth inhibition of DIPG glioma cells, dose response, cell-based, JHH-DIPG-1, MIPE4.0, CellTiter-Glo, qHTS (AID 1347062; cut-off not given, nearly all actives have AC50 up to about 27 µM;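 as to AC50: cells exposed to compound for two days before readout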); details: JHH-DIPG-1 viability, CellTiter-Glo ATP luminescence
[2] = SU-DIPG-VI glioma cell viability, MIPE4.0 library, CellTiter-Glo luminescence, qHTS (AID 1347066); details: CellTiter-Glo ATP luminescence;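 also: cells exposed to compound for 48 hours before readout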
[3] = growth inhibition of DIPG glioma cells, dose response, cell-based, SU-DIPG-XIII, MIPE4.0, CellTiter-Glo, qHTS (AID 1347061; cut-off not given, nearly all actives have AC50 up to about 37 µM;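 also: cells exposed to compound for 48 hours before readout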); details: SU-DIPG-XIII viability, CellTiter-Glo ATP luminescence
[4] = growth inhibition of DIPG glioma cells, dose response, cell-based, SU-DIPG-IV, MIPE4.0, CellTiter-Glo, qHTS (AID 1347063); details: SU-DIPG-IV viability, CellTiter-Glo ATP luminescence;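 also: compound exposure lasted 48 hours before the viability readout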
[5] = viability loss in pontine glioma line – cell-based, SU-DIPG-XXV, MIPE5.0, CellTiter-Glo, qHTS, dose response (AID 1347065; cut-off not given, nearly all actives have AC50 up to about 26 µM;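 also: cells exposed to compound for 48 hours before ATP readout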); details: CellTiter-Glo ATP luminescence
[6] = JHH-DIPG-1 glioma cell viability, MIPE5.0 library, CellTiter-Glo luminescence, qHTS (AID 1347067; cut-off not given, nearly all actives have AC50 up to about 26 µM;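 also: cells exposed to compound for 48 hours before readout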); details: JHH-DIPG-1 glioma viability, CellTiter-Glo ATP luminescence
[7] = SU-DIPG-XXV glioma cell viability, MIPE5.0 library, qHTS (AID 1347068; cut-off not given, nearly all actives have IC50 up to about 30 µM;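 as to IC50: cells exposed to compound for 48 hours before viability readout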)
[8] = growth inhibition of DIPG glioma cells, dose response, cell-based, SU-DIPG-XIII, MIPE5.0, CellTiter-Glo, qHTS (AID 1347064; cut-off not given, nearly all actives have AC50 up to about 23 µM); details: SU-DIPG-XIII viability, CellTiter-Glo ATP luminescence
[9] = sensitizers of A549 cells to miR-34 induction, primary screen, imaging, A549 dox-inducible miR-34, nuclei and caspase counts (AID 1347080;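 active = compounds whose cell count with miR-34 switched on is under 0.7 times the count with it off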); details: A549 miR-34 inducible, Hoechst nuclei count, 48 h
[10] = survival rescue of mitochondrial mutant cells in low glucose, primary screen, MELAS cybrids, Rieske KO mouse fibroblasts, CellTiter-Glo (AID 1508586;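 active = mean z-score across replicates of 1.96 or higher in either the MELAS or the Rieske mutant cell line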;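 also: z relative to plate mean and SD of compound and empty wells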)

With `c1cc2c(cc1[C@H]1OC[C@H]3[C@@H]1CO[C@@H]3c1ccc3c(c1)OCO3)OCO2` the outcome [1] was “inactive” and the outcome [2] was “inactive”.

With `CC(C)(C)[C@]1(O)C[C@@H]2OC(=O)C[C@@]23C(=O)O[C@@H]2OC(=O)[C@H](O)C213` (stereo partly specified) the outcome [3] was “inactive”, the outcome [1] was “inactive” and the outcome [4] was “inactive”. The outcome [2] was “inactive”.

With `CO/C1=C/C(C)=C\[C@@H](C)[C@@H](O)[C@@H](C)C/C(C)=C\C=C/[C@H](OC)[C@@H]([C@@H](C)[C@@H](O)[C@H](C)[C@@]2(O)C[C@@H](O)[C@H](C)[C@@H](C(C)C)O2)OC1=O` the AC50 [1] was 11.8 µM (active), the AC50 [4] was 9.35 µM (active) and the AC50 [5] was 0.393 µM (active). The AC50 [2] was 3.72 µM (active), the AC50 [6] was 9.86 µM (active) and the IC50 [7] was 0.0494 µM (active).

With `C[C@@H]1O[C@@H](O[C@@H]2C=C3CC[C@H]4[C@@H](CC[C@]5(C)[C@H](c6ccc(=O)oc6)CC[C@@]45O)[C@@]3(C)CC2)[C@H](O)[C@H](O)[C@@H]1O` the AC50 [3] was 0.00935 µM (active), the AC50 [1] was 0.00469 µM (active) and the AC50 [4] was 0.0209 µM (active). For the same compound, the AC50 [2] was 0.00743 µM (active).

For `C[C@]12CC[C@H]3[C@@H](CCC4=CC(=O)CC[C@@H]43)[C@@H]1CC[C@@H]2OC(=O)CCc1ccccc1`, the outcome [3] was “inactive”, the outcome [1] was “inactive” and the outcome [4] was “inactive”. For the same compound, the outcome [2] was “inactive” and the outcome [7] was “inactive”.

With `C=C[C@H]1CN2CCC1C[C@H]2[C@H](O)c1ccnc2ccccc12` (stereo partly specified) the AC50 [1] was 20.9 µM (active) and the outcome [2] was “inactive”.

For `CCOC(=O)Nc1ccc(NCc2ccc(F)cc2)cc1N`, the outcome [3] was “inactive”, the outcome [8] was “inactive” and the outcome [5] was “inactive”. For the same compound, the outcome [2] was “inactive”, the outcome [6] was “inactive” and the outcome [7] was “inactive”.

With `CC1(N2CCC(n3c([C@@H]4CCCNC4)nc4ccccc43)CC2)CCCCCCC1` the outcome [3] was “inactive”, the AC50 [1] was 14.8 µM (active) and the IC50 [7] was 20.9 µM (active).

For `COc1ccc(CC2NCCc3cc(OC)c(OC)cc32)cc1OC` (stereo unspecified), the outcome [3] was “inactive”, the outcome [4] was “inactive” and the outcome [2] was “inactive”. For the same compound, the fold change ([9]; stronger effect = lower value, cell number ratio, induced over uninduced) was 0.988 (inactive), the fold change ([9]; measured here: relative caspase fold change +Dox/-Dox) was 0.746 and the cell count ([9]; measured here: total cells with miR-34 induction, stronger effect = lower value) was 9220. The cell count ([9]; measured here: total cells without miR-34 induction) was 9330, the z-score ([10]; MELAS cybrid survival, CellTiter-Glo 48 h, stronger effect = higher value) was -0.321 (inactive) and the z-score ([10]; Rieske KO mouse fibroblast survival, CellTiter-Glo 72 h) was 0.618.
